The values that follow come from PubChem BioAssay (Tox21).

Results filed as inconclusive are left out. Activity calls are given as the source filed them. Unless noted, calls come from the whole dose curve; as a rule, active = well fitted curve in the direction sought with a large enough effect in the repeat runs; inconclusive = weak or mixed curves; inactive = no such curve, though single readings can be large; an effect the other way counts as inactive or inconclusive.

The nature of assay [1]: qHTS assay to identify small molecule agonists of the vitamin D receptor (VDR) signaling pathway - cell viability counter screen (AID 743224). Note: nearly all actives have a fitted effect of over 50% in size. Note: potency is the fitted concentration of half-maximal effect. In a few lines: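 Here cell health was gauged by luminescent ATP detection (CellTiter-Glo, 30 min RT) in VDR-bla cells that had been incubated with test compounds for 16 h at 37C and 5% CO2.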
Assay [2] in a line: qHTS assay to identify small molecule agonists of the NFkB signaling pathway (AID 1159509; active = well fitted curve in the direction sought with a large enough effect in the signal ratio in the repeat runs, not every such curve was filed as active; the % refers to the signal ratio). In a few lines: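 NFkB-bla ME-180 cells with a beta-lactamase reporter under an NF-kB response element were plated overnight, treated with compounds in DMSO for 5 hr at 37 C, then loaded with FRET substrate for 1.5 hr at room temperature.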
Assay [3] in a line: qHTS assay to identify small molecule agonists of the endoplasmic reticulum stress response signaling pathway (AID 1159516; active = well fitted activation curve with a large enough effect in the signal ratio in the repeat runs, not every such curve was filed as active; the % refers to the signal ratio). An outline of the steps: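 Reporter HeLa cells (ESRE-beta-lactamase) underwent 5 hr compound incubation at 37 C and 5% CO2 in quantitative HTS format. Detection followed 2 hr of FRET substrate loading at room temperature.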
The nature of assay [4]: qHTS assay to identify small molecule agonists of the endoplasmic reticulum stress response signaling pathway - cell viability counter screen (AID 1159517; calls by dose curve;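 note: HeLa cells carrying an ER stress response element beta-lactamase reporter; nearly all actives have a fitted effect of over 50% in size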). In a few lines: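 Counter-screen wells were identical to the reporter wells. Cells were plated at 1,500 per well and dosed for 5 hr, then read for luminescence 30 min after CellTiter-Glo addition.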
Assay [5] in a line: qHTS assay to identify small molecule antagonists of the retinoid-related orphan receptor gamma (ROR-gamma) signaling pathway - cell viability counter screen (AID 1159520). Note: nearly all actives have a fitted effect of over 50% in size. In a few lines: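 Tet-on ROR gamma CHO cells were given compounds for 2 hr, then doxycycline hyclate at 1 uM final, and incubated 16 hr at 37 C. Viability was measured as ATP content by CellTiter-Glo luminescence.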

Assay [6] in a line: qHTS assay to identify small molecule agonists of the AP-1 signaling pathway - cell viability counter screen (AID 1159525; calls by dose curve; note: nearly all actives have a fitted effect of over 55% in size). In a few lines:
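AP-1-bla ME-180 cells in Opti-MEM with 0.5% dialyzed FBS, compound exposure 5 h at 37 C in 15-point titration. Viability read in the same wells as ATP content by CellTiter-Glo luminescence, normalised to tetra-n-octylammonium bromide and DMSO controls.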

Assay [7] is described as follows: qHTS assay to identify small molecule agonists of the AP-1 signaling pathway (AID 1159526; calls by dose curve).
The target of assay [8] is Retinoic acid receptor RXR-alpha (Homo sapiens) (UniProt P19793). Kind of assay: qHTS assay to identify small molecule agonists of the RXR signaling pathway (AID 1159527; calls by dose curve; note: nearly all actives have a fitted effect of over 35% in size; note: potency is the fitted concentration of half-maximal effect). An outline of the steps:
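Compounds in DMSO were added to RXR-alpha-UAS-bla HEK 293T cells kept in 2% charcoal-stripped serum, and incubated 16 hr at 37 C with 5% CO2. Reporter signal came from a 2 hr B/G FRET substrate step.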

The nature of assay [9]: qHTS assay to identify small molecule agonists of the RXR signaling pathway - cell viability counter screen (AID 1159529). Note: nearly all actives have a fitted effect of over 50% in size. In a few lines:
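Counter screen: CellTiter-Glo luminescence. Cells: RXR-alpha-UAS-bla HEK 293T. Medium: 2% charcoal-stripped FBS. Treatment: 16 h, 37 C. Reagent incubation: 30 min, RT.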

Assay [10] can be described thus: qHTS assay to identify small molecule antagonists of the retinoid acid receptor (RAR) signaling pathway - cell viability counter screen (AID 1159551). Note: nearly all actives have a fitted effect of over 35% in size. An outline of the steps:
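Seed C3RL4 cells; next day add compound, then retinol to 1 uM final; incubate 6 h at 37 C; add CellTiter-Glo; read luminescence after 30 min at RT.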

Assay [11] in a line: qHTS assay to identify small molecule antagonists of the vitamin D receptor (VDR) signaling pathway - cell viability counter screen (AID 743225). Note: nearly all actives have a fitted effect of over 50% in size. Note: potency is the fitted concentration of half-maximal effect. In a few lines: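 Same-well multiplex: following 16 h treatment of HEK 293T cells carrying a UAS-driven beta-lactamase reporter with compound and agonist (3 nM final), and a 2 h FRET substrate step, CellTiter-Glo was added and luminescence read after 30 min.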

Assay [12] in a line: qHTS assay to identify small molecule antagonists of the retinoic acid receptor (RAR) signaling pathway (AID 1159552; note: nearly all actives have a fitted effect of over 50% in size). An outline of the steps:
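Antagonism of retinol-induced RARE reporter activity was measured in C3RL4 cells. Exposure to compounds and 1 uM final retinol lasted 6 hr at 37 C, with luminescence as endpoint.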

A short description of assay [13]: qHTS assay to identify small molecule agonists of the retinoic acid receptor (RAR) signaling pathway (AID 1159553). The note with it: C3RL4 RARE luciferase reporter, agonist, 6 h; activation: at 73.3 µM (top of the series). In a few lines: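 Activation of retinol signaling was monitored via a RARE luciferase reporter in C3RL4 cells. After 6 hr compound treatment at 37 C, detection reagent was added for 30 min at room temperature before luminescence reading.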

Assay [14] addresses Nuclear receptor ROR-gamma (Homo sapiens) (UniProt P51449). In words: qHTS assay to identify small molecule antagonists of the retinoid-related orphan receptor gamma (ROR-gamma) signaling pathway (AID 1159521; note: nearly all actives have a fitted effect of over 50% in size; note: potency is the fitted concentration of half-maximal effect). In a few lines:
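Inducible-expression reporter assay: doxycycline (1 uM final) switched on RORγ in CHO cells bearing a ROR response element-luciferase construct, with test compounds present from 2 h beforehand. Decreased luminescence after 16 h defined antagonist activity.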

A short description of assay [15]: qHTS assay to identify small molecule antagonists of the estrogen related receptor (ERR) signaling pathway - cell viability counter screen (AID 1224818).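 Note: viability measured after 17.5 h of compound exposure.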 In a few lines:
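In the same ERR cell assay, compound-treated wells (17.5 h, 37 C) were multiplexed with a fluorogenic viability reagent, CellTiter-Fluor, read after 30 min to flag cytotoxic substances.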

Assay [16] is described as follows: qHTS assay to identify small molecule antagonists of the estrogen related receptor (ERR) signaling pathway (AID 1224819). An outline of the steps:
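qHTS in ERR cells, 2,000/well, 1536 format. Cpd (DMSO) added after 6 h settle, 18 h 37 C. One-Glo luminescence, 30 min RT.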

The subject of assay [17] is estrogen-related receptor alpha (ERRalpha) with PGC-1alpha coactivator, human. In words: qHTS assay to identify small molecule antagonists of the estrogen related receptor signaling pathway with the pleiotropic PPARgamma coactivator (PGC) (AID 1224821; calls by dose curve). In a few lines:
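Cells engineered for PGC/ERR signalling (line from NTP) were plated 6 h at 37 C/5% CO2, then exposed to DMSO-dissolved compound for 18 h at 37 C. Luciferase activity was read by One-Glo luminescence after 30 min at room temperature.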

A short description of assay [18]: qHTS assay to identify small molecule antagonists of the estrogen related receptor signaling pathway with the pleiotropic PPARgamma coactivator (PGC) cell viability counter screen (AID 1224822). In a few lines: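 Compounds in DMSO, with positive and negative controls, were applied to PGC/ERR cells (2,000/well) and left 17.5 h at 37 C before CellTiter-Fluor detection.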

Retinoic acid receptor RXR-alpha (Homo sapiens), sequence (P19793 whole entry, looked up): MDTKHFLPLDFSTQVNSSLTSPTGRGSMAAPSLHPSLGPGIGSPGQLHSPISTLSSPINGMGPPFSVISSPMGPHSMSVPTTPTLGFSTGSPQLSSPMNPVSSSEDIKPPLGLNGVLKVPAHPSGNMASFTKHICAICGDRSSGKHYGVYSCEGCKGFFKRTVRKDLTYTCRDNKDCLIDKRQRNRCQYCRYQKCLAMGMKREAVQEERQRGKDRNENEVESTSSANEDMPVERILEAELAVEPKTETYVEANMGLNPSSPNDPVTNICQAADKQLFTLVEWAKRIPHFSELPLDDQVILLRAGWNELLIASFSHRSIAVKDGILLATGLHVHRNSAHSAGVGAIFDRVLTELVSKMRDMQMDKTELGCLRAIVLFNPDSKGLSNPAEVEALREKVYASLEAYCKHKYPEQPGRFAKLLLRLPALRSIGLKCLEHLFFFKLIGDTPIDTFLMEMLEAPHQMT

For the compound `CCC=CC#N`, the Potency result in [1], in assay [2], in [3], in [4], in assay [5] and in assay [6] was “inactive” in each case. Besides, the Potency result in [7], in assay [8], in assay [9] and in assay [10] was “inactive” each time.

Turning to `CCC(C)COC(C)=O` (configuration not stated), the Potency result in assay [1], in [11], in assay [2], in assay [3], in [5] and in [6] was “inactive” in each case. Moreover, the Potency entry in [7], in [9], in [10], in assay [12] and in [13] was “inactive” each time.

In the case of `O[C@@H]1CO[C@H]2[C@@H]1OC[C@@H]2O`, the Potency entry in assay [1], in [11], in [2], in [4], in assay [5] and in assay [14] was “inactive” throughout. Moreover, the Potency result in assay [6], in [7], in [8], in assay [9], in [10] and in [12] was “inactive” in each case. Moreover, in [13], the Potency result is “inactive”.

Regarding `CCCCCCCC/C=C\CCCCCCCCCCCC(=O)O`, the Potency entry in assay [1], in [11], in assay [2], in [3], in assay [4] and in assay [5] was “inactive” in each case. Moreover, the Potency entry in [6], in assay [7], in assay [8], in assay [9], in assay [10] and in [12] was “inactive” throughout. For the same compound, in [13], the Potency result was “inactive”.

For the compound `CC(C)C(O)(c1ccc(OC(F)(F)F)cc1)c1cncnc1` (configuration not stated), the Potency entry in assay [1], in [11], in assay [2], in assay [3], in [5] and in assay [14] was “inactive” each time. Further, the Potency entry in assay [6], in [7], in assay [8], in [9], in assay [10] and in [12] was “inactive” each time. For the same compound, the Potency result in assay [13] was “inactive”.

`COc1ccccc1NC(=O)c1cc2ccccc2cc1O`: the Potency in [1] is 21.9 µM (active); in assay [11], 38.9 µM (active); in assay [14] it was 30.6 µM (active). In addition, the Potency entry in assay [2], in assay [3], in assay [4], in [6], in [7] and in [9] was “inactive” in each case. The Potency result in assay [10] and in assay [12] was “inactive” throughout.

Regarding `CCCCC(CC)CN` (configuration not stated), the Potency entry in assay [1], in assay [2], in assay [3], in assay [5], in assay [6] and in assay [7] was “inactive” each time. Also, the Potency result in assay [9], in assay [10], in [12] and in assay [13] was “inactive” throughout.

Take `NC1[C@H]2CN(c3nc4c(cc3F)c(=O)c(C(=O)O)cn4-c3ccc(F)cc3F)C[C@@H]12` (some centres not stated): the Potency result in [2], in assay [4], in assay [5], in [14], in assay [6] and in assay [7] was “inactive” in each case. The Potency entry in assay [9] and in assay [10] was “inactive” throughout. In assay [8], the Potency is 19 µM (active). For the same compound, the compound was classed as inactive in assay [15], in assay [16], in assay [17] and in assay [18].

On to `O=C(O)C[C@H](NC(=O)OCc1ccccc1)C(=O)O`, for which the Potency entry in assay [1], in assay [11], in assay [2], in [4], in assay [5] and in [14] was “inactive” each time. The Potency entry in assay [6], in assay [7], in assay [8], in [9], in [10] and in assay [12] was “inactive” each time. For the same compound, in [13], the Potency entry was “inactive”.
